Calls of active or inactive are those of the source. Cut-off read from the data, not from the text of the source: active = inhibition above about 50%; inactive = the rest.
Biological target: Prolyl endopeptidase-like (Mus musculus) (UniProt Q8C167)
Experiment: mouse PREPL enzyme inhibition by screening hits – biochemical, gel-based competitive ABPP, fluorescence, HTS hits, PREPL inhibitor project (AID 624481)
Conditions: purified mouse PREPL, at 20 µM, stronger effect = higher value

Prolyl endopeptidase-like (Mus musculus), sequence (Q8C167 whole entry, looked up): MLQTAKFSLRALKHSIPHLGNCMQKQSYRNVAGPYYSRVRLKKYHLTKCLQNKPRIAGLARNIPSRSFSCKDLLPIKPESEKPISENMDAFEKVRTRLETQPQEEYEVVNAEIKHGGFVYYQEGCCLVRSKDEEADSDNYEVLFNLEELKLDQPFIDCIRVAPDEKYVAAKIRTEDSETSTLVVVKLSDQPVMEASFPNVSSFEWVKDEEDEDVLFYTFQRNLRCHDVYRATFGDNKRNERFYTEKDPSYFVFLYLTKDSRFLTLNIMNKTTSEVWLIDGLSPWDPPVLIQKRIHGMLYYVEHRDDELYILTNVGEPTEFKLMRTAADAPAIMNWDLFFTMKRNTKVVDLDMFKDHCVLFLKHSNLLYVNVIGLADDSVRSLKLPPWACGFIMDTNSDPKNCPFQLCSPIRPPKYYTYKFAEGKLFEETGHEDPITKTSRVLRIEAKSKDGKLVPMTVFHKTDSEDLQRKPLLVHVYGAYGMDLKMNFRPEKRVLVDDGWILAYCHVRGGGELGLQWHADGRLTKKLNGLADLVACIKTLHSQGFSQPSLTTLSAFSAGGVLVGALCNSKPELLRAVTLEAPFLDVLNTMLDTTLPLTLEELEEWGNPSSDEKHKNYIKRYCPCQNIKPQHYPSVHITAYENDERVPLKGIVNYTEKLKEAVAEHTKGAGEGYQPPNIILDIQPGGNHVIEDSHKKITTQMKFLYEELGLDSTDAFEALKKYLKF

inhibition, inactive:
COc1ccc2nc3cc(Cl)ccc3c(Nc3cc(CN4CCCC4)c(O)c(CN4CCCC4)c3)c2n1 -45%, CN(C)c1ccc(C(CNC(=O)c2ccccc2)c2c[nH]c3ccccc23)cc1 (stereo not drawn) 13%, C#CCOCCOCCOCCNc1nc(N2CCN(C(=O)C(Cc3cc4ccccc4[nH]3)n3cc(C(N)C(C)CC)nn3)CC2)nc(N2CCN(C(=O)C(Cc3cc4ccccc4[nH]3)n3cc(C(N)C(C)CC)nn3)CC2)n1 (stereo not drawn) -161%

Reference: PubChem BioAssay AID624481 (The Scripps Research Institute Molecular Screening Center, 2012)
